Consider 90 compounds from PubChem BioAssay AID504848 (National Center for Advancing Translational Sciences (NCATS), 2011).

SMILES strings stand for the structures. The campaign covered roughly 2,300 compounds. About 1,400 (61%) were called active. Inconclusive results (about 29%) are left out. The set was probably picked from earlier hits. The list shows a part of the results. Values without a mark were called inactive. Calls follow the shape of the dose curve; as a rule, active = well fitted inhibition curve with a large enough effect; inconclusive = small, poorly fitted or top-dose-only effect, or effect the other way; inactive = no such curve, though single readings can be large or run the other way.
% is scaled to controls: 0 for no effect and ±100 for the full control effect; potency is read from the fitted curve at half-maximal effect.

The test can be described thus: Confirmation screen for delayed death inhibitors of the malarial parasite plastid, 96 hour incubation. Also: nearly all actives have a fitted effect of over 60% in size. The conditions noted are these: P. falciparum luciferase growth in erythrocytes; series mostly up to 28.7 µM; activity change, negative = inhibition: at the top concentration. The essentials: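 Two-generation (96 h, 37 C) exposure of P. falciparum carrying an integrated firefly luciferase reporter in erythrocytes, 0.1% parasitemia and 2% hematocrit final, Albumax-supplemented RPMI. Luminescence decrease measures growth inhibition.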
For `O=C(COc1cc2oc(=O)c3c(c2cc1Cl)CCC3)NCC(O)c1ccccc1` (stereo not given), the Potency was 8.91 µM (active).
Take `CCN1C(=O)[C@@H]2[C@@H](c3ccc(SC4CCCCC4)c(OC)c3)N3CCC[C@@]3(C(=O)OC)[C@@H]2C1=O`: the Potency is 2.51 µM (active).
With `O=[N+]([O-])c1cccc(/C=C/c2nc[nH]c2[N+](=O)[O-])c1`, the Potency is 3.98 µM (active).
For the compound `Cc1ccc(NC(=O)c2nnn(CC(=O)Nc3ccc4c(c3)OCO4)c2N)cc1C`, the “activity change, negative = inhibition” value is 0.181%.
`OCC1(CCOc2ccccc2)CCN(Cc2nc3ccc(F)cc3[nH]2)CC1`: the Potency was 12.6 µM (active).
Consider `CC(=O)N1CCSc2ccc(S(=O)(=O)Nc3ccc(C)cc3)cc21`, for which the Potency was 12.6 µM (active).
As to `CCN(CC)S(=O)(=O)c1ccc(N2CCOCC2)c(NC(=O)C2CSC3(C)CCC(=O)N23)c1` (stereo not given), the Potency was 5.62 µM (active).
Regarding `Cc1cc(C)cc(CC(Cc2nc3ccccc3[nH]2)c2nc3ccccc3[nH]2)c1` (stereo not given), the Potency is 1.12 µM (active).
For the compound `Cc1ccc(-c2nn(-c3ccccc3)cc2CC(=S)N2CCOCC2)cc1`, the Potency is 12.6 µM (active).
Take `COc1ccccc1OCC(=O)Nc1nc2c(s1)CCCC2`: the “activity change, negative = inhibition” value is 52.6%.
In the case of `C=CCN(CC=C)C(=O)C1CCN(S(=O)(=O)c2ccc(N3CCCC3=O)cc2)CC1`, the Potency is 5.01 µM (active).
Still for that read-out and setting: with `CCCC(=O)N1CCN(c2ccc(NC(=O)c3ccc([N+](=O)[O-])o3)cc2)CC1` the figure was 6.31 µM (active); with `CCCc1ccc(C(=O)NC(=O)c2ccccc2O)cc1`, 0.562 µM (active); with `CS(=O)(=O)Nc1ccc(C2=NN(C(=O)c3ccco3)C(c3ccc(F)cc3)C2)cc1` (stereo not given), 10 µM (active).
On the same count and under the same terms, in the case of `Clc1ccc(-c2c[n+](Cc3ccc(Cl)cc3Cl)c3n2CCCCC3)cc1` it was 0.0794 µM (active).
Turning to `CSc1nc(C)c(C(=O)C[n+]2ccc(C)cc2)cc1C#N`, the Potency is 14.1 µM (active).
With `O=C(NC1CC1)C1=C[C@@H](C2CCCCC2)C[C@@H](OCc2ccc(CO)cc2)O1`, the Potency is 10 µM (active).
On the same count and under the same terms, with `CC(C)c1ccc2[nH]c(O)c(N=NC(=O)c3ccc(CSc4nncn4C)cc3)c2c1` the figure was 2.24 µM (active).
In the case of `COc1cc(C(=O)/C=C/c2cccnc2)ccc1O`, the Potency was 5.01 µM (active).
In the case of `CCOC(=O)C1=C(C)N=c2s/c(=C\c3ccc(OCC(=O)O)cc3)c(=O)n2C1c1ccc(OC(C)C)cc1` (stereo not given), the Potency is 2.51 µM (active).
Turning to `COc1cc2c(cc1OC)[C@@H](NC(=O)C(C)C)[C@H](OCc1ccccc1)C2`, the “activity change, negative = inhibition” value is -82.6%.
Regarding `O=C(CSc1nnc2ccc(-c3cccnc3)nn12)Nc1cccc(F)c1`, the Potency was 8.91 µM (active).
For the compound `COc1ccccc1NC(=O)Cc1nnc(SCC(=O)NC2CCCCC2)n1C`, the “activity change, negative = inhibition” value was -14.6%.
Take `CN1CCN(c2ccccc2NC(=O)c2cccc(OCc3ccccc3)c2)CC1`: the Potency is 1.78 µM (active).
On the same count and under the same terms, with `Cc1ccc2nc(CNC(=O)C3CCC(=O)N(Cc4ccccc4F)C3)cn2c1` (stereo not given) the figure was 11.2 µM (active).
Same read-out and setting: with `Cc1oc(-c2ccccc2Cl)nc1Cn1cccc1C1=NC(c2ccccc2)CO1` (stereo not given) the figure was 12.6 µM (active); with `O=C(NNc1c2ccccc2nc2ccccc12)C(O)c1ccccc1` (stereo not given), 10 µM (active).
As to `N#Cc1c(N2C(=O)Nc3ccccc3N2O)sc2c1CCCCCC2`, the Potency was 14.1 µM (active).
`COc1ccc(Nc2cc(Cl)ccc2C(=O)O)cn1`: the “activity change, negative = inhibition” value is -63.4%.
Regarding `CCNc1nc(NCC)n2c(SCC(=O)Nc3ccccc3F)nnc2n1`, the Potency was 11.2 µM (active).
For the compound `CC(C)n1nc(C(=O)Nc2cccc(S(=O)(=O)NCc3ccco3)c2)c2ccccc2c1=O`, the Potency is 7.94 µM (active).
`CCOC(=O)CSc1nnc(CNc2nc(-c3ccccc3)cs2)n1C`: the Potency was 10 µM (active).
With `CC(=O)/C=C1/C(=O)Nc2ccccc21`, the Potency was 12.6 µM (active).
Regarding `Cc1ccc(-n2nnnc2Sc2nc([N+](=O)[O-])nn2C)cc1C`, the Potency was 3.16 µM (active).
Consider `Cc1cccc(CCNC(=O)CNS(=O)(=O)c2ccc3nc(C)sc3c2)c1`, for which the Potency is 1.58 µM (active).
Take `S=c1[nH]nc(-c2ccccn2)n1/N=C/c1ccc(-c2ccccc2Br)o1`: the “activity change, negative = inhibition” value is -12.3%.
Turning to `CCCc1[nH]nc2c1C(c1cc(OC)ccc1F)C(C#N)=C(N)O2` (stereo not given), the Potency was 3.55 µM (active).
As for `CCOc1ccccc1CNC(=O)CN1C(=O)CSc2ccc(S(=O)(=O)N3CCOCC3)cc21`, the Potency is 8.91 µM (active).
Same read-out and setting: with `CSCCC(NC(=O)c1ccccc1Cl)C(=O)N1CCN(C(c2ccccc2)c2ccccc2)CC1` (stereo not given) the figure was 3.98 µM (active); with `O=C(/C=C/c1ccncc1)c1ccc(NC(=O)c2ccccc2F)cc1`, 12.6 µM (active).
Regarding `CN1c2ccccc2-c2nc3ccccc3n2C1c1cccs1` (stereo not given), the Potency is 4.47 µM (active).
`C/C(=N/OCO/N=C(\C)c1ccccc1)c1ccccc1`: the “activity change, negative = inhibition” value was -1.99%.
In the case of `COc1cc(/C=C/C(=O)c2ccc(O)cc2)ccc1OCC#N`, the Potency is 10 µM (active).
On the same count and under the same terms, with `COc1cc(-c2ccc(Nc3ccccc3C(=O)O)c(OC)c2)ccc1Nc1ccccc1C(=O)O` the figure was 10 µM (active); with `CSC1=NC(C)(C)C=C(/C=C/c2c(Cl)cccc2Cl)N1`, 10 µM (active).
Turning to `CC(=O)NCCC(=O)Nc1cc(S(=O)(=O)N2CCOCC2)ccc1Oc1ccccc1`, the Potency was 10 µM (active).
Consider `Cc1cccc(C)c1OCCn1nc(C(=O)O)c2ccccc2c1=O`, for which the “activity change, negative = inhibition” value was -21.3%.
As to `COC(=O)c1ccc(COc2ccc(-c3nnn(CC(N)=O)n3)cc2)cc1`, the Potency is 1.58 µM (active).
As to `O=C(N/N=C/c1ccc([N+](=O)[O-])cc1)c1cccc(N2CCCC2=O)c1`, the Potency is 10 µM (active).
Regarding `Cc1ccc(Nc2cc(C)nc3ccc(C)cc23)cc1`, the Potency is 10 µM (active).
Take `Cc1n[nH]c(=S)n(/N=C/c2ccccn2)c1=O`: the “activity change, negative = inhibition” value was -15.7%.
As for `COC(=O)[C@@H]1C[C@]2(OC(=O)c3ccccc3)C=CC(=O)C[C@@H]2N1C(=O)OCc1ccccc1`, the Potency is 12.6 µM (active).
On the same count and under the same terms, in the case of `COc1cccc(NC(=O)c2ccc(CN3CCN(c4ccccc4)CC3)cc2)c1` it was 14.1 µM (active); in that of `Cc1cc(NC(=O)CN2C(=O)NC(c3ccccc3)(c3ccc(C)c(C)c3)C2=O)no1` (stereo not given), 11.2 µM (active); in that of `C=C1C(=O)[C@@]23[C@H](O)C[C@@H]4C(C)(C)CC[C@H](O)[C@]4(C)[C@@H]2C[C@H](O)[C@@H]1[C@H]3O`, 14.1 µM (active).
Turning to `Cc1ccc(C)c(-c2nnc(OCC(=O)Nc3cc(C)on3)c3ccccc23)c1`, the Potency was 12.6 µM (active).
Consider `N#Cc1ccc(Oc2ccc(-c3nc4ccccc4nc3-c3ccccc3)cc2)cc1C#N`, for which the Potency was 0.708 µM (active).
`C=CCNC(=O)c1onc(CSc2ccc(C(C)C)cc2)c1C(=O)O`: the “activity change, negative = inhibition” value was -58.6%.
For the compound `Cc1nn(Cc2c(Cl)cccc2Cl)c(C)c1NC(=O)c1cc(C(C)C)on1`, the “activity change, negative = inhibition” value was -90.2%.
For `Cc1nn(-c2ccccc2)c(C)c1/C=N/n1c(-c2ccccc2Br)n[nH]c1=S`, the Potency is 11.2 µM (active).
Take `CC(C)=N/N=C1/NC(=O)C(Cc2ccccc2)S1` (stereo not given): the Potency was 7.94 µM (active).
In the case of `Cc1ccccc1NC(=O)Cc1nnc(SCC(=O)NC2CCCCC2)n1C`, the “activity change, negative = inhibition” value was -11.3%.
For `O=C(O)CCNS(=O)(=O)c1cccc(Br)c1`, the “activity change, negative = inhibition” value was 4.86%.
With `NC(=O)C1CCN(CC(=O)Nc2cccc(C(=O)Nc3cccc(C(F)(F)F)c3)c2)CC1`, the Potency is 1.12 µM (active).
Turning to `CC(C)C1N=C(c2ccc3c(c2)OCO3)CC(c2ccccc2O)N1` (stereo not given), the Potency is 14.1 µM (active).
In the case of `CCOC(=O)C1CCN(C(=O)C(=O)Nc2ccc3nc4n(c(=O)c3c2)CCCCC4)CC1`, the Potency is 7.08 µM (active).
Regarding `O=C(Nc1ccccc1[N+](=O)[O-])c1cc(S(=O)(=O)N2CCOCC2)cs1`, the Potency is 14.1 µM (active).
As for `COc1cc2c(cc1OC)CN(C(=O)c1cccc(S(=O)(=O)N3CCc4ccccc43)c1)CC2`, the Potency was 11.2 µM (active).
Regarding `Cc1ccc(-c2nnc(SCC(=O)N/N=C/c3cccs3)n2-c2ccc(C)cc2)cc1`, the Potency is 10 µM (active).
With `COc1ccc(-n2c(C)cc(C(=O)COC(=O)Cc3n[nH]c(=O)c4ccccc34)c2C)cc1`, the Potency is 3.55 µM (active).
As to `CCCc1nnc(NC(=O)CCC(=O)N2CCN(Cc3ccc(Cl)cc3)CC2)s1`, the Potency is 11.2 µM (active).
Turning to `COc1ccc2[nH]c3c(NCCN(C(C)C)C(C)C)ncnc3c2c1`, the Potency was 3.98 µM (active).
With `O=S(=O)(c1ccc(Cl)c(NC(=S)N/N=C/c2ccc(O)cc2)c1)N1CCOCC1`, the Potency was 5.01 µM (active).
In the case of `COc1ccc(OC)c(-c2nc(C(=O)NC3CCN(Cc4ccccc4)CC3)cc3c2[nH]c2ccccc23)c1`, the Potency was 4.47 µM (active).
As to `COC(=O)C1=C(C)N(CC2CC2)C(=NCc2cc(OC)c(OC)c(OC)c2)N[C@H]1c1ccccc1`, the Potency was 11.2 µM (active).
Turning to `COc1ccc(C(=O)NC2CCCc3c2cnn3-c2cccc(C)c2C)o1` (stereo not given), the Potency was 12.6 µM (active).
For `CC(C)CCSc1nc(N)c(C#N)cc1C#N`, the Potency is 5.62 µM (active).
Same read-out and setting: with `Cc1ccc(C(=O)NC2CCCC2)cc1S(=O)(=O)N1CCCCC1` the figure was 8.91 µM (active).
`O=C(Nc1ccncc1)c1ccc(Cl)c(S(=O)(=O)N2CCCC2)c1`: the Potency was 8.91 µM (active).
For the compound `Cc1cccc(CN2C(=O)c3ccccc3S(=O)(=O)c3ccc(C(=O)NCCCN4CCCC4)cc32)c1`, the Potency was 1.58 µM (active).
With `Cn1c(Cc2cccc3ccccc23)nnc1SCc1ccc([N+](=O)[O-])cc1`, the Potency is 12.6 µM (active).
On to `Cc1ccccc1C(=O)Nc1ccc2c(c1)CCCN2C(=O)c1cccs1`, for which the Potency is 12.6 µM (active).
For the compound `O=C1/C(=C/c2ccccc2F)SC(=S)N1CC(=O)N1CCCCC1c1cccnc1` (stereo not given), the Potency is 10 µM (active).
`CC(=O)NC(=O)COC(=O)/C=C/c1c(C)nn(Cc2c(Cl)cccc2Cl)c1Cl`: the “activity change, negative = inhibition” value is -64.7%.
For the compound `O=C(c1ccc(Br)cc1)C(CN1CCOCC1)c1ccccc1` (stereo not given), the Potency was 3.98 µM (active).
For the compound `CCC(=O)c1ccc(OCC(=O)NCC2(N3CCCCC3)CCCCC2)cc1`, the Potency is 14.1 µM (active).
For the compound `O=C(CCl)c1ccc2c(c1)CCN2C(=O)C1CCCCC1`, the Potency is 11.2 µM (active).
Consider `Cc1cccc(Nc2nc3c(S(=O)(=O)c4ccccc4)nnn3c3ccccc23)c1C`, for which the Potency was 3.98 µM (active).
Consider `CN(Cc1ccc(Cl)c(Cl)c1)C(=O)C1=CC=CN2CCS(=O)(=O)N=C12`, for which the Potency was 5.01 µM (active).
`Cc1cnc(CNC(=O)c2ccc3oc(Cc4ccccc4)nc3c2)[nH]1`: the Potency is 14.1 µM (active).
